# Laboratory results: the supplement of paper PMC10849652
# The full data set covers some 7,900 targets. This sample favours those with a hit. About 0.6% of all pairs of compound and target were hits. Values without a mark were called inactive.
# Key:
# Assay in all cases: log2 fold change, soluble protein after heating vs DMSO (PISA); higher = thermal stabilisation; K562 cells, 10 uM, 30 min; active = over 0.2 and 3.5 SD of the protein, either way, in both replicates (recomputed)
# [1] = compound: CC1=C(C=C(C=C1)NC(=O)C2=CC(=CC=C2)C(C)(C)C#N)NC3=CC4=C(C=C3)N=CN(C4=O)C
# How it was run: (§1)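 Quantification of soluble protein used TMTpro 16plex LC-MS/MS, with channel sums equalised. Samples were the supernatant after 21,000xg for 90 min of pooled aliquots from K562 cells (2×10^6 cells/mL) treated with 10 μM compound for 30 min, heated for 3 min over 48°C-58°C, and extracted in PBS with 0.5% NP-40 at 4°C. Values, from duplicates, describe thermal stability against control samples on a log2 fold-change scale.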
# [2] = compound: CC1=C(C=C(C=C1)NC(=O)C2=CC(=CC=C2)N(C)C)NC(=O)C3=CC=C(C=C3)O
# How it was run: as §1
# [3] = compound: CC1=CC=C(C=C1)SC2=C3C=C(SC3=CN=C2)C(=O)N
# How it was run: as §1
# [4] = compound: CC1=NC(=CC=C1)C2=C(N=C(N2)C(C)(C)C)C3=CC4=NC=CN=C4C=C3
# How it was run: as §1
# Nexturastat A = compound: CCCCN(Cc1ccc(C(=O)NO)cc1)C(=O)Nc1ccccc1 [Nexturastat A]
# How it was run: as §1
# vemurafenib = compound: CCCS(=O)(=O)Nc1ccc(F)c(C(=O)c2c[nH]c3ncc(-c4ccc(Cl)cc4)cc23)c1F [vemurafenib]
# How it was run: as §1
# [5] = compound: CCCS(=O)(=O)Nc1ccc(F)c(C(=O)c2c[nH]c3ncc(Cl)cc23)c1F
# How it was run: as §1
# [6] = compound: CCCc1cc(C)[nH]c(=O)c1CNC(=O)c1cc(-c2ccnc(N3CCN(C)CC3)c2)cc2c1cnn2C(C)C
# How it was run: as §1
# givinostat = compound: CCN(CC)Cc1ccc2cc(COC(=O)Nc3ccc(C(=O)NO)cc3)ccc2c1 [givinostat]
# How it was run: as §1
# barasertib = compound: CCN(CCCOc1ccc2c(Nc3cc(CC(=O)Nc4cccc(F)c4)[nH]n3)ncnc2c1)CCOP(=O)(O)O [barasertib]
# How it was run: as §1
# [7] = compound: CC[C@@H]1C(=O)N(C)c2cnc(Nc3ccc(C(=O)NC4CCN(C)CC4)cc3OC)nc2N1C1CCCC1
# How it was run: as §1
# volasertib = compound: CC[C@@H]1C(=O)N(C)c2cnc(Nc3ccc(C(=O)N[C@H]4CC[C@H](N5CCN(CC6CC6)CC5)CC4)cc3OC)nc2N1C(C)C [volasertib]
# How it was run: as §1
# [8] = compound: CC[C@H](C)N1C=C(C2=C(C=C(C=C21)C3=CN=C(C=C3)N4CCNCC4)C(=O)NCC5=C(C=C(NC5=O)C)C)C
# How it was run: as §1
# epoxomicin = compound: CC[C@H](C)[C@@H](C(=O)N[C@@H]([C@@H](C)O)C(=O)N[C@@H](CC(C)C)C(=O)[C@]1(CO1)C)NC(=O)[C@H]([C@@H](C)CC)N(C)C(=O)C [epoxomicin]
# How it was run: as §1
# [9] = compound: CCn1c(C(=O)N(C2CC2)C2CC2)cc2c3c(ncn3C)c(Nc3cc(C)n(C)n3)nc21
# How it was run: as §1
# [10] = compound: CCn1cc(-c2ccnc3[nH]c(-c4cccc(CN(C)C)c4)cc23)c(-c2ccc(NC(=O)N(C)C)cc2)n1
# How it was run: as §1
# [11] = compound: CN(C)CC(=O)Nc1ccc2[nH]c(=O)c3ccccc3c2c1
# How it was run: as §1
# rosiglitazone = compound: CN(CCOC1=CC=C(C=C1)C[C@H]2C(=O)NC(=O)S2)C3=CC=CC=N3 (racemic) [rosiglitazone]
# How it was run: as §1
# [12] = compound: CN1C2=C(C3=C1C(=O)N(N=C3)CC4=CC(=CC=C4)N)SC(=C2)S(=O)C
# How it was run: as §1
# [13] = compound: CN1CCC(CNc2ccc3ncc(-c4cccc(OC(F)(F)F)c4)n3n2)CC1
# How it was run: as §1
# Sequence of UniProt Q9Y6K0 (Q9Y6K0 whole entry, looked up): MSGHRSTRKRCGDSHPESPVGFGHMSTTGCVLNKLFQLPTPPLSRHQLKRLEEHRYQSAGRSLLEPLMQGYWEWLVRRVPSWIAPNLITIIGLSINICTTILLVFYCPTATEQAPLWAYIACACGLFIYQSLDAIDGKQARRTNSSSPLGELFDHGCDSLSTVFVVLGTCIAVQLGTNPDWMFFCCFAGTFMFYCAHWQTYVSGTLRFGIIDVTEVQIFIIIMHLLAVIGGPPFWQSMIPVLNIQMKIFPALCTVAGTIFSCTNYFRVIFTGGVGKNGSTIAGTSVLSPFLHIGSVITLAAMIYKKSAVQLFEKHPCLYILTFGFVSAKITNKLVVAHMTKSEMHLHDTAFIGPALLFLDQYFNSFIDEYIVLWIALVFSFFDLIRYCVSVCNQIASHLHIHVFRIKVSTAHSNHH
# Sequence of UniProt Q14839 (Q14839 whole entry, looked up): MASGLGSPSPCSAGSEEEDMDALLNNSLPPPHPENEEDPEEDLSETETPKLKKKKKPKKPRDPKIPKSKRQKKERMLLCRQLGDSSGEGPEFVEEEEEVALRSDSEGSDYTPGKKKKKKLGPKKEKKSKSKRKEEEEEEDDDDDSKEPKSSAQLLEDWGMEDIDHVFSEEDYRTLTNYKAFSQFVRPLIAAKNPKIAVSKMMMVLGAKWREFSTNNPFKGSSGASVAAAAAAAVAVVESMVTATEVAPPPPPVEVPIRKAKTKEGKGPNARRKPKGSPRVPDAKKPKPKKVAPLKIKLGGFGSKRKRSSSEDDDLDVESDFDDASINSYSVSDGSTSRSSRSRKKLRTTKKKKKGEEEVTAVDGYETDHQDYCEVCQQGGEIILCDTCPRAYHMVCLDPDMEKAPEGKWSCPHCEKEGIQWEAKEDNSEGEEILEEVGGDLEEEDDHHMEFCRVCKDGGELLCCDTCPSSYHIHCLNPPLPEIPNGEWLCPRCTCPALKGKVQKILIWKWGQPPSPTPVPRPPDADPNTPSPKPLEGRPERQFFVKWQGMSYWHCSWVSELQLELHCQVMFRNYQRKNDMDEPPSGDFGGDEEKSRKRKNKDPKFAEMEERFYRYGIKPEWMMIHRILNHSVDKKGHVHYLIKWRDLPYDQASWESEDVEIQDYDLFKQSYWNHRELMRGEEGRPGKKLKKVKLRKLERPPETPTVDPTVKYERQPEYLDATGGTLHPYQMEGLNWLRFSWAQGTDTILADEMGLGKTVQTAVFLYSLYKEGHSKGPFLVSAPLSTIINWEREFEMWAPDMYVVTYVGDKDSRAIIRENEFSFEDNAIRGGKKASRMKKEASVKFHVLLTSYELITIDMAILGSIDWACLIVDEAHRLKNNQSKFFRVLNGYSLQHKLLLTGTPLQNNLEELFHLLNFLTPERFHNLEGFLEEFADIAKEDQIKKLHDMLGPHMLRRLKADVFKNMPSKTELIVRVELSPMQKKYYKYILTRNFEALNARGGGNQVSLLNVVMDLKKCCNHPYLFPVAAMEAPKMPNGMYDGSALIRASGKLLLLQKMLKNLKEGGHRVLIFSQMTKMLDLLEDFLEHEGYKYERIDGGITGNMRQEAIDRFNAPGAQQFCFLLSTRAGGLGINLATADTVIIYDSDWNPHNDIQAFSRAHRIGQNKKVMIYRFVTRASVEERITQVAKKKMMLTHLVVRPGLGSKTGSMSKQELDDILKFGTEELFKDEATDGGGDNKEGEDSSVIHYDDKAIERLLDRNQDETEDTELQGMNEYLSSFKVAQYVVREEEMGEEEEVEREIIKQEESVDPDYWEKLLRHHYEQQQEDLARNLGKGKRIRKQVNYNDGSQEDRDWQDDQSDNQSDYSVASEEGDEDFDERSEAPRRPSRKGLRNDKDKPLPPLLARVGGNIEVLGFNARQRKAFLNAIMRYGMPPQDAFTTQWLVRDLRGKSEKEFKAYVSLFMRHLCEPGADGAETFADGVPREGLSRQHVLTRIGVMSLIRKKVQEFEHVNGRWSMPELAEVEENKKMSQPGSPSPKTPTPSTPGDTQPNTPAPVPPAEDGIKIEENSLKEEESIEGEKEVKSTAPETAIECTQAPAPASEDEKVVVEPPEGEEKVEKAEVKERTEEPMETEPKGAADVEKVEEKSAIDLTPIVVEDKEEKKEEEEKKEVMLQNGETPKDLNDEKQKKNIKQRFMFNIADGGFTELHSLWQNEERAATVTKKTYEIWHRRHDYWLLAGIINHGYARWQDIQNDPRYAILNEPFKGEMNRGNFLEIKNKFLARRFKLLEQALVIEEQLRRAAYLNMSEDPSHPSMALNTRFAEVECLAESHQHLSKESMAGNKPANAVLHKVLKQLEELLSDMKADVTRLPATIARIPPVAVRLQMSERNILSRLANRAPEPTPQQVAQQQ
# Sequence of UniProt Q8IWY9 (Q8IWY9 whole entry, looked up): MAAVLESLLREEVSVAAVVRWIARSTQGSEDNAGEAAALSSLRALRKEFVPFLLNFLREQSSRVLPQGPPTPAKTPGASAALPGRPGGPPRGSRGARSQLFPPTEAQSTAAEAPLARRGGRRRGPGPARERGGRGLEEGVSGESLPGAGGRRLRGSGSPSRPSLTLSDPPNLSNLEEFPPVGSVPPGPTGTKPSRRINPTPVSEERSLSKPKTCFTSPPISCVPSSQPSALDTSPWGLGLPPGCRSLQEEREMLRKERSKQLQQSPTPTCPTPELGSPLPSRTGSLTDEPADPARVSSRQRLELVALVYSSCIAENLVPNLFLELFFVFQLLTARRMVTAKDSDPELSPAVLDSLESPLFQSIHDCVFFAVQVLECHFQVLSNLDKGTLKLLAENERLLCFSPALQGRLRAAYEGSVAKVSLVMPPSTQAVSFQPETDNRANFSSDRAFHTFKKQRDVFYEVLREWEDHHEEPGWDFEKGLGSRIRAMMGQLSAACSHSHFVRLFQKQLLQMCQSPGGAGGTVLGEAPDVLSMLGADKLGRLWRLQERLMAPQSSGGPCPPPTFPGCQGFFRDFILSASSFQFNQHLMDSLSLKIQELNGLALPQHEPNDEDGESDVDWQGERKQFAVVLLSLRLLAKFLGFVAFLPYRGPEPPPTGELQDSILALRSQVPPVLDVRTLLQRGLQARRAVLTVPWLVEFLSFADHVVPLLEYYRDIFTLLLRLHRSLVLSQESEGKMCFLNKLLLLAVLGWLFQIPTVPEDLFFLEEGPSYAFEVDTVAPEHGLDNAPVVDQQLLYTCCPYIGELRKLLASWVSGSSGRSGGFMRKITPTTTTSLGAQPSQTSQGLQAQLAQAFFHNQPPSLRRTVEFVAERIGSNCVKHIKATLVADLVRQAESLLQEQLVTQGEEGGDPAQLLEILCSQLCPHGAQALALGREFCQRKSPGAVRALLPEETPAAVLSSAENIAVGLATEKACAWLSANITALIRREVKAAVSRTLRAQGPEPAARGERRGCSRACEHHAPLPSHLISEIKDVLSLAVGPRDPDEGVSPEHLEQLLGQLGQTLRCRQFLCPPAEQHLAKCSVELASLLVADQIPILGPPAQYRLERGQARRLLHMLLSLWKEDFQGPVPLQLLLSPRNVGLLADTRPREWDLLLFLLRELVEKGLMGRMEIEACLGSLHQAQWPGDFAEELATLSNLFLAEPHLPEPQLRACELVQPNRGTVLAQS
# Sequence of UniProt P35520 (P35520 whole entry, looked up): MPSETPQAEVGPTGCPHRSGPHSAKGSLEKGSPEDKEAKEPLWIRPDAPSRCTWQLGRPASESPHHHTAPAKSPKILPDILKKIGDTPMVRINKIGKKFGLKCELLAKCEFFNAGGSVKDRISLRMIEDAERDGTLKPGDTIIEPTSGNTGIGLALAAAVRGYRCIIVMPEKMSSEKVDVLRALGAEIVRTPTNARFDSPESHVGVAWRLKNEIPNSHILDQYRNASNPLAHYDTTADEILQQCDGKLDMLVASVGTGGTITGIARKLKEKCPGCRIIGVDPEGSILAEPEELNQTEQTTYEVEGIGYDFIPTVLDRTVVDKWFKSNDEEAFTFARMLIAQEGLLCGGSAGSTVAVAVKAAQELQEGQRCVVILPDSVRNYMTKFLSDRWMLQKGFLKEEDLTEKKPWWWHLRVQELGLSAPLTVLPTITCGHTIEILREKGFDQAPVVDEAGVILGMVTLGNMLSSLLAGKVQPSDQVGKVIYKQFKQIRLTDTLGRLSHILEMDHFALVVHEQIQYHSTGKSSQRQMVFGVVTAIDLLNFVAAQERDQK
# Sequence of UniProt Q9Y6H1 (Q9Y6H1 whole entry, looked up): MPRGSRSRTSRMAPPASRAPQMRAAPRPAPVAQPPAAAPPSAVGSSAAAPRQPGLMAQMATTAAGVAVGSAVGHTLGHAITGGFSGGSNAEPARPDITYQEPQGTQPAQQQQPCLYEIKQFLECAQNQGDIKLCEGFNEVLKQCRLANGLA
# Sequence of UniProt Q96RR4 (Q96RR4 whole entry, looked up): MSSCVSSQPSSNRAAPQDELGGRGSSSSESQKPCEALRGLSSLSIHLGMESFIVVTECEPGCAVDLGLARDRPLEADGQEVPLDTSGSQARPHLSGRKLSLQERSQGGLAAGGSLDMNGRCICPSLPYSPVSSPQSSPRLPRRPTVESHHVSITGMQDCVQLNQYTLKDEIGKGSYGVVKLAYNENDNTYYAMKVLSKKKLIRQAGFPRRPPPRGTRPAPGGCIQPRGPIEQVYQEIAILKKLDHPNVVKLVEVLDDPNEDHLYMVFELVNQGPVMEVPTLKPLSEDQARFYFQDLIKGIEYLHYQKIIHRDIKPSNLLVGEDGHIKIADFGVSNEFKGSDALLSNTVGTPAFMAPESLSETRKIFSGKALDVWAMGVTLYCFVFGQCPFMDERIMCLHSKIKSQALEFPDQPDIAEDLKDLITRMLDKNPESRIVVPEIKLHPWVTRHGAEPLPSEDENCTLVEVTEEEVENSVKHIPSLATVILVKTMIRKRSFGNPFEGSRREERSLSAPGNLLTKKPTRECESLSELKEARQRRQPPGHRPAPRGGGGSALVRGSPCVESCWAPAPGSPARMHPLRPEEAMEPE
# Sequence of UniProt Q96CF2 (Q96CF2 whole entry, looked up): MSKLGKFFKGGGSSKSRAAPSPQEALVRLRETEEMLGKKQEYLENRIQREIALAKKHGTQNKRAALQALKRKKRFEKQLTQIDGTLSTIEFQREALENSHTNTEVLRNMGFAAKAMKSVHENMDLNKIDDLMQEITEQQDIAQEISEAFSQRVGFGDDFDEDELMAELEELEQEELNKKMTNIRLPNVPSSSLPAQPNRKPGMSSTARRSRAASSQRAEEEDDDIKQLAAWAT
Target,log2 fold change [1],log2 fold change [2],log2 fold change [3],log2 fold change [4],log2 fold change (Nexturastat A),log2 fold change (vemurafenib),log2 fold change [5],log2 fold change [6],log2 fold change (givinostat),log2 fold change (barasertib),log2 fold change [7],log2 fold change (volasertib),log2 fold change [8],log2 fold change (epoxomicin),log2 fold change [9],log2 fold change [10],log2 fold change [11],log2 fold change (rosiglitazone),log2 fold change [12],log2 fold change [13]
CDAN1 (UniProt Q8IWY9),0.039,0.046,-0.071,-0.022,-0.192,-0.067,0.077,0.022,0.023,0.002,-0.079,-0.15,-0.041,0.014,0.04,-0.047,-0.058,0.045,-0.022,-0.001
CNN2 (UniProt Q99439),0.034,-0.037,0.035,0.023,-0.042,0.085,0.073,0.003,0.063,0.077,-0.149,-0.354 (active),0.058,0.106,-0.044,0.03,0.023,0.063,0.012,-0.055
CAD (UniProt P27708),-0.047,-0.009,0.027,0.012,0,-0.041,-0.018,-0.078,0.008,0.002,0.006,0.009,0.019,0.034,-0.169,-0.08,0.022,0.032,-0.028,-0.458 (active)
CHD4 isoform 2 (UniProt Q14839),0.011,-0.028,0.062,-0.014,0.087,0.068,0.116,0.101,0.154,0.121,-0.124,-0.382,0.158,0.069,-0.051,0.098,0.048,0.058,0.1,-0.073
CKB (UniProt P12277),0.016,-0.006,-0.008,0.016,-0.032,0,0.015,-0.016,-0.013,-0.002,0.002,0.265 (active),0.008,0.044,0.01,-0.108,0.009,0.03,-0.111,-0.056
CA8 (UniProt P35219),-0.024,-0.081,0.041,0.006,-0.058,0.004,0.02,-0.002,0.077,0.034,-0.055,-0.329 (active),0.038,0.01,-0.035,-0.093,-0.002,0.044,-0.099,-0.127
CD151 (UniProt P48509),-0.125,-0.057,-0.002,0.027,-0.159,-0.103,0,-0.21,0.018,-0.052,0.277 (active),0.157,-0.068,0.041,-0.011,-0.058,0,0.017,-0.095,0.248
CHMP4C (UniProt Q96CF2),-0.173,-0.01,0.02,0.081,0.443 (active),0.019,-0.022,-0.021,-0.07,0.01,-0.23,-0.043,-0.014,-0.016,0.06,-0.034,0.005,0.028,-0.206,-0.089
CES2 isoform 4 (UniProt O00748),-0.003,-0.072,0.005,-0.065,0.058,-0.029,-0.105,0.003,0.021,0.022,0.033,0.108,0.1,-0.168,0.187,-0.012,-0.02,0.023,0.034,0.054
CBS (UniProt P35520),0.031,-0.001,0.004,0.019,-0.08,-0.021,-0.004,-0.016,-0.135,0.02,0.007,0.036,-0.049,0.035,-0.019,0.02,-0.012,0.012,-0.073,-0.03
CNOT2 (UniProt Q9NZN8),-0.075,0.136,-0.027,0.008,0.017,-0.03,0.006,-0.018,0.059,0.01,-0.035,-0.168,0.021,-0.034,-0.05,0.085,0.015,0.007,0.062,-0.027
CHP1 (UniProt Q99653),-0.048,-0.016,-0.112,0.021,0.016,0.141,-0.042,0.008,-0.035,0.009,-0.069,-0.036,0.033,0.061,-0.006,-0.007,0.063,-0.005,0.034,-0.028
CPSF7 isoform 3 (UniProt Q8N684),0.015,0.001,0.014,0.012,-0.003,0.018,0.007,-0.016,0.01,-0.044,0.077,0.039,0.053,-0.042,0.004,-0.015,-0.014,-0.029,-0.001,0.006
CEPT1 (UniProt Q9Y6K0),0.048,0.068,0.005,0.069,-0.123,0.123,0.016,-0.122,-0.023,0.013,-0.186,-0.231,-0.066,-0.043,0.039,-0.025,0.059,0.067,-0.072,0.03
CAMKK2 (UniProt Q96RR4),0.022,0.024,-0.044,-0.009,0.154,0.037,-0.043,0.277,-0.017,0.058,0.374,0.617 (active),0.014,0.211,0.114,-0.093,0.145,0.072,-0.008,0.045
CHCHD2 (UniProt Q9Y6H1),0.019,-0.037,0.282,0.004,-0.047,-0.028,-0.019,-0.09,-0.042,0.008,0.04,0.103,-0.034,0.026,-0.027,-0.055,-0.004,0.04,-0.058,0.044
